Consider 103 compounds from ChEMBL document CHEMBL4513216, “Probing the Open Global Health Chemical Diversity Library for Multistage-Active Starting Points for Next-Generation Antimalarials” (ACS Infect Dis, 2020).

Molecules are shown by their SMILES. Out of some 68,000 compounds screened, about 2,700 (4%) showed an effect of 50% or more. The sample holds strong results, similar compounds and a random draw of the others, so the mix is not that of the screen.

The test system of the test is Plasmodium berghei. Nature of the test: Screen against P. berghei liver stage (PbLuc), transformed with Luciferase, at 2uM. The class given is functional, HepG2. Particulars: tested at 2 uM.
Consider `O=C(Nc1cccc(CNCc2cccs2)c1)C1CC1`, for which the INHIBITION is recorded as 62.82%.

For `N#Cc1c(Cl)nsc1N1CCN(CC2CC2)CC1`, the INHIBITION stood at 20.88%. With `CNC(=O)CN1CC[C@H]2CN(C(=O)c3cccc(C)c3)C[C@H]2C1` the figure was 30.63%; with `CC(C)c1n[nH]c(C2CN(CCCS(C)(=O)=O)CCO2)n1` (stereo not drawn), 69.11%.

Take `CCc1nc(CN2CCOC(CN(CC)c3cccnn3)C2)cs1` (stereo not drawn): the INHIBITION worked out at -24.11%. `O=C(c1c[nH]cn1)N1CCC(F)(F)C2(CCN(c3ncccn3)C2)C1` (stereo not drawn): the INHIBITION was 38%. In the case of `NC(=O)CCOc1ccc(NC(=O)c2ccccc2OC(F)F)cc1`, the INHIBITION was found to be 58.14%. On to `CCNC(=O)N1CCC(NC(=O)NCCc2cc(F)cc(F)c2)C1` (stereo not drawn), for which the INHIBITION stood at 24.82%.

`Cc1nc(C)n(CC2CCCN(CCOc3ccc(F)cc3)C2)n1` (stereo not drawn): the INHIBITION is -23.18%. Next, `NC(=O)CN1C(=O)CO[C@H]2CN(Cc3ccc(Cl)cc3)C[C@H]21`: 58.4%; `CC(=O)Nc1nc(C(=O)N2CCCCC2Cn2cc(C)cn2)cs1` (stereo not drawn): -7.73%. As for `OCc1csc(N2CCN(Cc3cccc(F)c3)CC2)n1`, the INHIBITION is 45.82%. With `c1ccc(CCCN2CCN(CCn3cncn3)CC2)cc1` the figure was 76.6%; with `Cc1c(C(=O)N2CCC2(C)C)nnn1-c1cccc2cccnc12`, 9.78%; with `O=C1CC(NCc2ccncc2)CN1Cc1cccc(F)c1` (stereo not drawn), -12.82%. Next, `Cc1nccn1C1CCCN(C(=O)c2ccnc(-n3ccnc3)c2)C1` (stereo not drawn): -13.24%; `COc1ccc(-c2nnc(SC(C)C(=O)NC(C)(C)C)[nH]2)c(OC)c1` (stereo not drawn): -42.16%; `CCC(C)c1cc(C(=O)N(CC(=O)NC)c2cccc(F)c2)on1` (stereo not drawn): -7.58%. Next, `CN(Cc1ccco1)Cc1cnc2n1CCN(c1ccccn1)CC2`: -18.6%.

As to `Cn1cc(CN(C(=O)c2ccc3ncsc3c2)C2CC2)cn1`, the INHIBITION is recorded as 57.34%. With `Cc1ccc(C2NC(=O)c3cc(C(C)C)sc3N2)cc1` (stereo not drawn) the figure was 46.98%.

For the compound `Cc1ccc(CN(CCCn2ccnc2)Cc2c(F)cccc2F)s1`, the INHIBITION is recorded as 36.26%.

Take `O=C(NCCc1ccsc1)c1ccoc1`: the INHIBITION came out at 52.08%. On to `Cc1nc(CC(=O)N2CCc3nnc(N(C)C)cc3C2)cs1`, for which the INHIBITION was determined as 1.6%. With `O=C(COc1coc(CN2CCCCC2)cc1=O)NCc1ccccc1` the figure was -11.78%; with `CCC1CN(Cc2nnc(C3CC3)o2)CCN1CCOC` (stereo not drawn), 66.64%.

On to `NCc1n[nH]c(=O)n1-c1ccccc1Oc1ccccc1`, for which the INHIBITION is 28.73%.

On to `COC1COC2(CCN(Cc3ccccc3C)CC2)C1` (stereo not drawn), for which the INHIBITION is 27.65%. Next, `Cc1cc(C(F)(F)F)nn1CCCNC(=O)C1CCC1`: 31.12%. Next, `CCCN1CCN(C(=O)c2cc3ccccc3cn2)[C@H]2CS(=O)(=O)C[C@H]21`: 35.01%; `Cn1c(C2CCCN2C(=O)c2cn(CCN)nn2)nc2ccccc21` (stereo not drawn): -6.44%.

On to `CCCn1cc(-c2cc(-c3ccoc3)c(C#N)c(N)n2)c(C)n1`, for which the INHIBITION was determined as 61.28%. As for `CNC(=O)c1cccnc1N1CCN(Cc2ccccc2)C(CCO)C1` (stereo not drawn), the INHIBITION is -4.52%. Turning to `CC(CCNC(=O)NCCc1ccncc1)c1ccccc1` (stereo not drawn), the INHIBITION is on record as 54.29%.

Consider `COc1ccccc1C(C)(C)NC(=O)Nc1ccc(F)c(C(N)=O)c1`, for which the INHIBITION is listed as 20.21%. As for `Cn1ncc2c1CCCC2NCc1ccc(Br)s1` (stereo not drawn), the INHIBITION is given as 54.86%. Turning to `CCNc1ncc(C(=O)NCc2ccc3nsnc3c2)cn1`, the INHIBITION was determined as 86.69%. Take `CCC(Nc1nnnn1-c1ccccc1)C(=O)Nc1nc(C)cs1` (stereo not drawn): the INHIBITION amounted to -13.81%.

Turning to `Cc1occc1C(=O)N1CCC2(CC1)C(c1cnn(C)c1)CC(=O)N2C` (stereo not drawn), the INHIBITION amounted to -41.72%. As to `Cn1cc(N2C(=O)CC[C@@H]3[C@H]2CCN3CC2CCOCC2)cn1`, the INHIBITION is given as 50.17%.

For `c1cc(-c2nnn3c2COC(CNCC2CCOCC2)C3)ccn1` (stereo not drawn), the INHIBITION stood at 86.79%. For `CCOc1c(Br)cc(CNCCc2nnc3n2CCCCC3)cc1OC`, the INHIBITION is reported as 23.16%.

With `CCc1nc(CN(C(C)=O)C2CCN(CCc3cnn(C)c3)C2)no1` (stereo not drawn), the INHIBITION was -10.66%. Regarding `COc1ccc(C2CN(c3cc(C)ncn3)CCN2C(C)=O)cc1` (stereo not drawn), the INHIBITION stood at -28.43%. As for `COc1ncccc1C(=O)N1CCn2c(COCC3CC3)cnc2C1C` (stereo not drawn), the INHIBITION is 30.38%. Next, `CCn1cc(CN2CCCN(C(=O)CCN3CCCC3=O)CC2)cn1`: -35.65%. Next, `Cc1nc(NC(=O)CNC(=O)c2c(F)cccc2Cl)n[nH]1`: 9.5%; `O=C(NCC1(O)CCSC1)c1ccoc1` (stereo not drawn): 22.4%; `Cc1cccc(CN2CCO[C@H]3[C@@H](OCc4ccncc4)CC[C@@H]32)n1`: 15.78%. With `CN(C)C(c1ccccn1)C1CCC(CNC(=O)CC2CCCC2)CC1` (stereo not drawn), the INHIBITION is reported as 0.64%. Next, `c1ccc(OC2COC3(CCN(CC4CC4)CC3)C2)nc1` (stereo not drawn): -17.63%; `CCn1ccnc1CN1CCN(C(C)C(=O)NCc2ccco2)CC1` (stereo not drawn): -17.18%; `c1cnn(Cc2ccc(CN3CCC4(CCCNC4)C3)cc2)c1` (stereo not drawn): 0.49%. Take `CCc1nc(C)c(-c2nccn2CC2CCN(C3CCCC3)CC2)[nH]1`: the INHIBITION was 56.81%.

With `Cc1nc(CO[C@@H]2CN(Cc3ccc(F)cc3)[C@@H]3COC[C@@H]32)cs1`, the INHIBITION amounted to -17.76%. With `Cc1nn(C)cc1CCC(=O)N1CCCC(n2cncn2)C1` (stereo not drawn) the figure was 26.71%; with `O=C(NCC(F)(F)F)C1CCC(=O)N(C2CCCC2)C1` (stereo not drawn), 9.13%; with `Cc1ccc(CN2C[C@H](OCC3CCOCC3)[C@H]3COC[C@H]32)o1`, 18.32%. Next, `N#CC1(C(=O)N2CCN(Cc3cscn3)CC2)CCCCC1`: 52.17%.

Regarding `Cc1cc(NCc2cc(C)oc2C(F)(F)F)n2nc(C)cc2n1`, the INHIBITION stood at 51.77%. With `CCCc1cc(NC2CCc3nc(C(C)C)nn3C2)n2ncnc2n1` (stereo not drawn) the figure was -43.09%.

On to `Cc1nc(CN(C)C2CCN(CCc3cnn(C)c3)C2)no1` (stereo not drawn), for which the INHIBITION came to 31.7%. On to `Cc1ccc(OCC(O)COC2CCOCC2)c(Cl)c1` (stereo not drawn), for which the INHIBITION is -2.35%. For the compound `FC(F)(F)c1ccnc(N2CCCN(C3CCOCC3)CC2)c1`, the INHIBITION is -26.2%. As to `O=C(NC1CCN(c2ncccc2F)C1)c1cccc(-n2ccnn2)c1` (stereo not drawn), the INHIBITION was determined as 25.78%. Consider `CC1(C)O[C@@](C)([C@H]2CC3(CCN(c4cnccn4)CC3)CO2)CC[C@@H]1O`, for which the INHIBITION is 4.19%. For the compound `O=C(N1CCCC1)C1(Cc2ccc(-c3cccs3)cc2)CCNC1` (stereo not drawn), the INHIBITION was determined as 17.24%. Next, `COCC1CN(c2ccc3c(Cl)ccnc3c2F)CCO1` (stereo not drawn): -90.94%; `COCCN1CC[C@@H]2OC(COCC(=O)N3CCCC3)CC[C@@H]21` (stereo partly drawn): 51.05%. Next, `CS(=O)(=O)N1CCC(NCC2(N3CCOCC3)CCCCC2)CC1`: 7.67%; `CC(C)(C)C1CCC(O)(CNC(=O)CCS(C)(=O)=O)CC1` (stereo not drawn): -16.28%; `Cc1nc(CN2CCCN(Cc3nc4c(F)cccc4[nH]3)CC2)no1`: 27.86%. For the compound `CS(=O)(=O)NCc1ccc(NC(=O)CC2=CCCCC2)cc1`, the INHIBITION came to 35.9%. Next, `CCN(CC(F)(F)F)C(=O)C1CCCN(Cc2nc(C)c(C)o2)C1` (stereo not drawn): 35.46%; `O=C(CC1CCc2ccccc21)NC1(C(=O)O)CCOCC1` (stereo not drawn): 0.54%. On to `Cc1ccc(NC(=O)N(C)C)c(C(=O)OCC(=O)NC2CCCC2)c1`, for which the INHIBITION worked out at 49.71%.

Turning to `CC(C)(C)CN1CC(COc2ccccc2)Oc2ccncc2S1(=O)=O` (stereo not drawn), the INHIBITION is 14.96%. Next, `c1cncc(-c2nccc(CN3CCC(N4CCCCC4)CC3)n2)c1`: 25.72%. With `O=C(NCC1CCN(c2ncccn2)CC1)c1cnccn1` the figure was 26.66%; with `COc1ncccc1CNC1CCc2c(ccc(=O)n2CC2CC2)C1` (stereo not drawn), 24.04%; with `Cc1noc(C)c1CN(C)C(=O)c1ccc(C(N)=O)nc1`, 17.31%. Next, `COCc1nc(C(=O)N2CCCC2c2c(C)nn(C)c2C)cs1` (stereo not drawn): 5.1%; `COc1cccc(-c2noc(C3CCN(CC4CCCCC4)C3)n2)c1` (stereo not drawn): 30.29%; `CCc1nc(CN2CCCC(N(C)CCc3cccs3)C2)no1` (stereo not drawn): -14.04%. With `CN(C)C(=O)N1C[C@H]2CC[C@@H](C1)N(C(=O)c1c(Cl)cccc1Cl)C2`, the INHIBITION is -42.12%. With `FC(F)(F)CCc1ccnc(NCc2csc(N3CCOCC3)n2)n1` the figure was -17.11%; with `Cc1cc(C)c(CNC(=O)NCc2nnc3n2CCCC3)c(=O)[nH]1`, -47.98%. With `CSC(C)C(=O)NS(=O)(=O)c1ccc(F)c(C(F)(F)F)c1` (stereo not drawn) the figure was 51.48%; with `COc1ccc(CC(=O)NCCCc2nnc3nc(C)cc(C)n23)cc1`, 0.54%; with `COCCc1noc(CN2C(=O)OC[C@@H]2C(C)C)n1`, -7.66%. Next, `Cn1cncc1CN1CCC2(CC1)COCCN(S(C)(=O)=O)C2`: -38.72%; `CC(=O)N1CCc2[nH]cnc2C12CCN(C(=O)Cc1cccs1)CC2`: 63.14%. Regarding `CCC(=O)N1CCC2(COCc3cnc(N4CCOCC4)nc32)C1` (stereo not drawn), the INHIBITION is 35.84%. Take `COc1ccccc1C(C)CC(=O)N1CCCS1(=O)=O` (stereo not drawn): the INHIBITION is given as -29.82%. Next, `CC(Cn1ccnc1)NCc1csc2c1CCCC2` (stereo not drawn): 66.4%; `COCCN1CCC(Cc2cnc(-c3ccccc3C(=O)O)cn2)CC1`: 20.44%; `CC(=O)N1CC[C@H]2OCC[C@@]2(C(=O)NCCc2ccccn2)C1`: 7.55%. `COc1ccc(C2=Nn3c(CCCN)nnc3-c3ccccc3C2)cc1`: the INHIBITION was found to be 6.9%.

For `NC(=O)N1CCCC1COC(=O)c1cc(F)ccc1F` (stereo not drawn), the INHIBITION worked out at 61.91%. Take `Cc1cc(NC(=O)CN2CCCC2c2noc(C3CC3)n2)n(C)n1` (stereo not drawn): the INHIBITION is recorded as -30.39%. On to `Cn1cc(CNC2CCc3ncnn3C2)c(-c2cccnc2)n1` (stereo not drawn), for which the INHIBITION is given as 13.53%. With `CN(C)c1cc2c(nn1)CCN(C(=O)c1cc3c(s1)CCC3)C2` the figure was -7.96%; with `O=C(C1CCC1)N1C[C@@H]2CN(c3ccccc3)C(=O)[C@@H]2C1`, 49.07%.
